Measurements: PubChem BioAssay AID372 (MTDP, 2006)
Hit rate of the full screen: of about 100,000 compounds, about 770 (0.77%) were called active. Rule as the data show it: active = inhibition above about 50%; inactive = the rest. The entries come from a sample that favours actives as a whole.

biological target: Gag-Pol polyprotein (Human immunodeficiency virus type 1 group M subtype B (isolate HXB2)) (UniProt P04585); test: RNase H inhibition, HIV 1 Gag Pol polyprotein, FRET biochemical assay, screening (AID 372); settings: HIV-1 RT RNase H, FRET RNA/DNA substrate fluorescence; at 10 µM; stronger effect = higher value

| SMILES | inhibition |
| --- | --- |
| Cc1ccc2oc(-c3ccc(NC(=O)/C=C\c4ccccc4)cc3)nc2c1 | 52% (active) |
| COc1cccc(OCCOc2c(Cl)cc(/C=C3/SC(=S)NC3=O)cc2OC)c1 | 23% (inactive) |
| CC(=O)c1ccc(NS(=O)(=O)c2cccc(S(=O)(=O)c3ccc(Cl)c(Cl)c3)c2)cc1 | 10% (inactive) |
| CS(=O)(=O)N/N=C/c1ccc2c(c1)OCO2 | 0% (inactive) |
| C=CCN1C(=O)/C(=C\c2ccc(-c3ccc(C(=O)OCC)cc3)o2)C(=O)NC1=S | 45% (inactive) |
| Cc1ccc(-c2nc3ncccc3o2)cc1NC(=S)NC(=O)/C=C/c1ccccc1 | 5% (inactive) |
| CC(C)(C)c1cc(CCC(=O)NCCNC(=O)C(=O)NCCNC(=O)CCc2cc(C(C)(C)C)c(O)c(C(C)(C)C)c2)cc(C(C)(C)C)c1O | 55% (active) |
| Cc1cccc(NC(=O)c2cccnc2)c1 | 13% (inactive) |
| O=C1NC(=S)S/C1=C\c1ccc(O)c(O)c1 | 78% (active) |
| CCOc1c(Br)cc(/C=C2/C(=O)NN(c3ccc(C)c(C)c3)C2=O)cc1OC | 22% (inactive) |
| COc1cccc(Nc2c([N+](=O)[O-])c(=O)n(-c3ccccc3)c3ccccc23)c1 | 15% (inactive) |
| N=C1S/C(=C\c2ccc(N3CCOCC3)cc2)C(=O)N1c1ccc(Br)cc1 | 53% (active) |
| CCC(=S)/C=C1\Sc2ccc(OC)cc2N1CCCS(=O)(=O)O | 11% (inactive) |
| O=C(Nc1ccc2oc(-c3ccc(F)cc3Cl)nc2c1)c1cc(Cl)ccc1Cl | 18% (inactive) |
| O=C(CNC(=O)c1ccccc1)OCC(=O)c1ccc(Cl)cc1 | 3% (inactive) |
| Cc1cc(NC(=O)CSc2nnc3c4ccccc4n(C)c3n2)no1 | 4% (inactive) |
| Cc1cc(/C=C(\C#N)C(=O)Nc2ccccc2)c(C)n1-c1sc2c(c1C#N)CCCC2 | 15% (inactive) |
| O=C1N=c2ccc(Cl)cc2=C1c1sc(=O)n(-c2ccccc2)c1O | 42% (inactive) |
| NC(=O)c1cnn2c1NC(c1ccco1)CC2C(F)(F)F (stereo unspecified) | 0% (inactive) |
| COc1ccc(C(=O)/C=C/c2ccc(-c3cc(Cl)ccc3Cl)o2)cc1 | 15% (inactive) |
| Cc1ccc2cccc(OS(=O)(=O)c3ccc(Cl)c(C)c3Cl)c2n1 | 52% (active) |
| Cc1ccc2nc(-c3cccc(NC(=O)c4ccc5ccccc5c4)c3)oc2c1 | 38% (inactive) |
| Cc1ccc(Oc2ccc3noc4c3c2C(=O)c2ccccc2-4)cc1 | 8% (inactive) |
| O=C(N/N=C/c1ccc(-c2ccc(Cl)cc2Cl)o1)c1ccccc1 | 15% (inactive) |

| SMILES | inhibition |
| --- | --- |
| CN1C(=O)S/C(=C/c2cccn2-c2ccc(Cl)cc2)C1=O | 44% (inactive) |
| Cc1cc(Br)ccc1N1C(=O)c2ccc(-c3nc4ccccc4c(=O)o3)cc2C1=O | 59% (active) |
| Cc1ccc(/C=C2/SC(=S)N(CCC(=O)Nc3ccc(Br)cc3)C2=O)cc1 | 0% (inactive) |
| Cc1ccccc1OCC(=O)Nc1ccc2nn(-c3ccccc3)nc2c1 | 8% (inactive) |
| CCN(CC)C(=O)c1sc(NC(=O)c2cc(OC)cc(OC)c2)c(C(=O)OC)c1C | 10% (inactive) |
| Cc1cc(C)nc(SCC(=O)c2ccc(O)c(O)c2)n1 | 74% (active) |
| COCCCNC(=O)CN(c1ccc(OC)cc1OC)S(C)(=O)=O | 9% (inactive) |
| COc1ccc(-c2csc(/C(C#N)=C\Nc3cc(Cl)ccc3Cl)n2)cc1OC | 40% (inactive) |
| Cc1ccc(SCC(=O)N2CCCC2)cc1 | 6% (inactive) |
| CCOC(=O)c1ccc(NC(=O)c2ccc([N+](=O)[O-])o2)cc1 | 50% (active) |
| Cn1c(=O)c2[nH]c(N/N=C(/C#N)C(N)=O)nc2n(C)c1=O | 8% (inactive) |
| COc1ccc(C(=O)NC(=S)Nc2ccc3oc(-c4ccc(Cl)cc4)nc3c2)cc1[N+](=O)[O-] | 44% (inactive) |
| Cc1c(O)ccc(C(=O)Cc2ccccc2Cl)c1O | 10% (inactive) |
| CN1C(=O)C(=C/C=C/c2ccco2)C(=O)N(C)C1=S | 16% (inactive) |
| CCOc1ccc(NC(=S)NC(=O)/C=C/c2ccc(C)cc2)c([N+](=O)[O-])c1 | 21% (inactive) |
| O=C(N/N=C/c1ccc(Cl)cc1Cl)c1ccc(O)c(O)c1 | 57% (active) |
| COc1cc(C=O)ccc1OCCOc1ccc(Cl)cc1 | 7% (inactive) |
| c1ccc(NC2=Nc3cccc4cccc2c34)cc1 | 12% (inactive) |
| CCOC(=O)C1=C(C)N=c2s/c(=C\c3ccc(-c4ccc(Cl)cc4)o3)c(=O)n2C1c1ccc(OC)c(OC)c1 (stereo unspecified) | 13% (inactive) |
| O=C(Nc1ccc(-c2nc3ccccc3o2)cc1)c1ccc2ccccc2c1 | 43% (inactive) |
| CC1=C(C)CC(C(=O)Nc2ccc(Br)cc2)C(C(=O)O)C1 (stereo unspecified) | 8% (inactive) |
| Cc1c(Cl)cccc1-c1ccc(/C=N/N=C2\NC(=O)CS2)o1 | 55% (active) |
| CC(=O)Nc1ccc(NC(=O)c2cc(Cl)ccc2Cl)cc1 | 6% (inactive) |
| Cc1cccc(C)c1NC(=S)NC(=O)c1ccc(Br)cc1 | 2% (inactive) |

| SMILES | inhibition |
| --- | --- |
| CCCC(=O)Nc1c(C)ccc2nsnc12 | 0% (inactive) |
| S=C(NCc1ccccc1)N/N=C/c1cccc(OCc2ccccc2)c1 | 12% (inactive) |
| Cc1ccc(C(=O)Nc2ccc(F)cc2F)cc1[N+](=O)[O-] | 18% (inactive) |
| O=C1C(=O)N(c2ccccc2)C(c2ccc([N+](=O)[O-])cc2)/C1=C(/O)c1ccccn1 (stereo unspecified) | 0% (inactive) |
| COc1ccc2oc(=O)c(-c3nnc(Nc4ccccc4C)s3)cc2c1 | 10% (inactive) |
| N#C/C(=C\c1cc(Br)c(O)c(Br)c1)C(=O)Nc1ccccc1Br | 14% (inactive) |
| CC(=O)c1cc(C#N)c(SCC(=O)c2ccc(O)c(O)c2)nc1C | 75% (active) |
| O=c1c2cc([N+](=O)[O-])ccc2[nH]c2c1[nH]c1ccccc12 | 33% (inactive) |
| O=C1N=C(N2CCN(c3ccccc3)CC2)S/C1=C\c1ccc(OCc2ccccc2)cc1 | 1% (inactive) |
| Cc1cc(C)c(OCCCCN2CCC(C)CC2)c(C)c1 | 10% (inactive) |
| O=C(NC(=S)Nc1ccc(O)c(-c2nc3ccccc3s2)c1)c1ccc(Cl)cc1 | 54% (active) |
| O=S(=O)(Nc1cccc(Br)c1)c1ccc2ccccc2c1 | 50% (active) |
| COc1cc(OC)cc(C(=O)N2CCN(Cc3ccccc3[N+](=O)[O-])CC2)c1 | 6% (inactive) |
| CCOc1ccc2ccccc2c1/C=C(\C#N)C(=O)NCc1ccco1 | 24% (inactive) |
| Cc1cc(Cl)ccc1OC(=O)c1ccc(Br)cc1 | 34% (inactive) |
| C=C(C)COc1ccc2oc(-c3ccccc3)c(C(=O)OCC)c2c1 | 0% (inactive) |
| Cc1ccc2oc(-c3ccc(Cl)c(NC(=S)NC(=O)c4ccc(Cl)cc4)c3)nc2c1 | 48% (inactive) |
| COc1ccccc1/C=N/NC(=O)C(C)Sc1nc(C)cc(C)n1 (stereo unspecified) | 14% (inactive) |
| Cc1c(N2C(=O)S/C(=C\c3ccc(N(C)C)cc3)C2=O)c(=O)n(-c2ccccc2)n1C | 67% (active) |
| N#Cc1ccccc1COc1ccc(C=C2C(=O)NC(=S)NC2=O)cc1Br | 46% (inactive) |
| C[n+]1ccc(C(=O)N/N=C/c2ccc(Cl)cc2Cl)cc1 | 0% (inactive) |
| CC(=O)Oc1ccc(C(=O)Nc2cccc([N+](=O)[O-])c2C)cc1 | 6% (inactive) |
| C#CCOc1ccc(C=C2C(=O)NC(=S)NC2=O)cc1Br | 19% (inactive) |
| CCOc1ccc(C(=O)Nc2ccc(-c3nc4cc(C)ccc4o3)cc2)cc1Cl | 12% (inactive) |

| SMILES | inhibition |
| --- | --- |
| CCOc1ccc(CN2CCN(C(=O)c3cccs3)CC2)cc1 | 5% (inactive) |
| O=C(CN1C(=O)c2cccc3cccc(c23)C1=O)NCc1ccc2c(c1)OCO2 | 5% (inactive) |
| Cc1ccc(C(=O)c2cccc(C(=O)c3ccc(C)cc3)c2)cc1 | 7% (inactive) |
| Cc1ccc(N=Cc2c(O)n(C3CCCCC3)c(=O)n(C3CCCCC3)c2=O)cc1C | 6% (inactive) |
| COc1cc(/C=C/C(=O)c2c(-c3ccccc3)c3cc(Cl)ccc3[nH]c2=O)cc(Br)c1OC | 26% (inactive) |
| Cc1cccc(C)c1NC(=O)c1ccc(N(C)S(=O)(=O)c2ccccc2)cc1 | 57% (active) |
| O=C1NC(=O)N(c2ccccc2F)C(=O)/C1=C/c1ccc(I)o1 | 0% (inactive) |
| O=C(Nc1ccc(Cl)c([N+](=O)[O-])c1)c1ccc(-c2ccc(Cl)c(Cl)c2)o1 | 7% (inactive) |
| Cc1cccc(NC(=O)c2cc(Cl)ccc2Cl)n1 | 54% (active) |
| N#C/C(=C/c1ccccc1OS(=O)(=O)c1ccccc1)c1ccc([N+](=O)[O-])cc1 | 16% (inactive) |
| O=C(c1ccccc1)c1ccc2[nH]c(=O)[nH]c2c1 | 0% (inactive) |
| O=C(NCC1CCCO1)/C(=C/c1cccc(Oc2ccccc2)c1)NC(=O)c1ccccc1 (stereo unspecified) | 0% (inactive) |
| CC(C)(O)C#CCN1CCOCC1 | 0% (inactive) |
| CCOc1cc(C(=O)Nc2ccc(-c3nc4ccc(C)cc4o3)cc2)cc(OCC)c1OCC | 10% (inactive) |
| N#C/C(=C\c1ccc(-c2ccccc2)o1)C(=O)NCc1ccccc1 | 16% (inactive) |
| COc1ccccc1/C=C/C(=O)c1c(-c2ccccc2)c2cc(Cl)ccc2[nH]c1=O | 60% (active) |
| Cc1onc(-c2ccccc2Cl)c1C(=O)N1CCN(c2ccc(Cl)cc2[N+](=O)[O-])CC1 | 55% (active) |
| Cc1ccc(-c2ccccc2)n1-c1ccc(Cl)c(C(=O)O)c1 | 3% (inactive) |
| Cc1cc(/C=N/NC(=O)c2cc(Br)c(O)c(Br)c2)c(C)n1-c1cccc([N+](=O)[O-])c1 | 15% (inactive) |
| CCOc1ccc(NC(=O)c2c(NC(=O)c3ccco3)sc3c2CCCC3)cc1 | 4% (inactive) |
| COc1ccc(/C=C2\SC(=S)NC2=O)c(OC)c1OC | 0% (inactive) |
| O=c1[nH]c2ccccc2c(O)c1-c1ccccc1[N+](=O)[O-] | 1% (inactive) |
| COc1ccc(OCC(=O)N/N=C/c2ccc(OC)c(Br)c2)cc1 | 2% (inactive) |
| CCN(CC)c1ccc2cc(-c3nnc(NCc4ccc(F)cc4)s3)c(=O)oc2c1 | 0% (inactive) |
